The source of these data is PubChem BioAssay (NCATS).

Inconclusive results are not listed. The source holds several records for some structures; these can differ, active in one and inactive in another. Calls of active or inactive are those of the source. Unless noted, calls follow the shape of the dose curve; as a rule, active = well fitted inhibition curve with a large enough effect; inconclusive = small, poorly fitted or top-dose-only effect; inactive = no such curve, though single readings can be large or run the other way.

Test system in one assay: not listed separately
The experiment in a line: Natriuretic polypeptide receptor (hNpr1) antagonism - Pilot counterscreen GloSensor control cell line (AID 1347045; calls by dose curve; also: % is scaled to controls: 0 for no effect and ±100 for the full control effect). To be noted: HEK293 cGMP GloSensor cells, SNP-stimulated luminescence, 20 min; series mostly up to 38.3 µM; activity change, negative = inhibition: at the top concentration. The procedure, abridged: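 Cells were first seeded and incubated overnight at 37C, then loaded with 2% GloSensor substrate for 2 h. Compounds were added for 30 min at room temperature, followed by a baseline read, 50 uM SNP and a final read after 20 min.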
Take `CN1C[C@H](CNC(=O)OCc2ccccc2)C[C@@H]2c3cccc4c3c(cn4C)C[C@H]21`: the “activity change, negative = inhibition” value was 7.35% (inactive).
Still for that read-out and setting: the value for `CC(=O)[C@H]1CC[C@H]2[C@@H]3CC[C@H]4C[C@H](O)CC[C@]4(C)[C@H]3C(=O)C[C@]12C` was -0.507% (inactive).
As to `C[C@@H]1O[C@@H](O[C@H]2C[C@@H](O)[C@]3(CO)[C@H]4[C@H](O)C[C@]5(C)[C@@H](C6=CC(=O)OC6)CC[C@]5(O)[C@@H]4CC[C@]3(O)C2)[C@H](O)[C@H](O)[C@H]1O`, the “activity change, negative = inhibition” value is 1.48% (inactive).
On the same count and under the same terms, in the case of `O=C1NCN(c2ccccc2)C12CCN(CC1COc3ccccc3O1)CC2` (configuration not stated) it was -3.39% (inactive).

A further assay deals with Atrial natriuretic peptide receptor 1 (Homo sapiens) (UniProt P16066). Kind of assay: Natriuretic polypeptide receptor (hNpr1) antagonism - Pilot screen (AID 1347049; calls by dose curve;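 also: HEK293 cells with hNpr1 and GloSensor cGMP luciferase stimulated by 0.1 nM hNppA; agonist-evoked cGMP luminescence read 20 min after hNppA addition; % is scaled to controls: 0 for no effect and ±100 for the full control effect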). Conditions: hNpr1 cells, antagonist mode cGMP read-out; series mostly up to 57.5 µM; activity change, negative = inhibition: at the top concentration. The procedure, abridged: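 Receptor antagonism read as cGMP-dependent luminescence in hNpr1/pGS-40F HEK293 cells: pre-read after 30 min compound exposure, post-read 20 min after hNppA agonist at 0.1 nM final, all at room temperature, protected from light; A-71915 titration as control.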
Chain of Atrial natriuretic peptide receptor 1 (Homo sapiens) (P16066 whole entry, looked up): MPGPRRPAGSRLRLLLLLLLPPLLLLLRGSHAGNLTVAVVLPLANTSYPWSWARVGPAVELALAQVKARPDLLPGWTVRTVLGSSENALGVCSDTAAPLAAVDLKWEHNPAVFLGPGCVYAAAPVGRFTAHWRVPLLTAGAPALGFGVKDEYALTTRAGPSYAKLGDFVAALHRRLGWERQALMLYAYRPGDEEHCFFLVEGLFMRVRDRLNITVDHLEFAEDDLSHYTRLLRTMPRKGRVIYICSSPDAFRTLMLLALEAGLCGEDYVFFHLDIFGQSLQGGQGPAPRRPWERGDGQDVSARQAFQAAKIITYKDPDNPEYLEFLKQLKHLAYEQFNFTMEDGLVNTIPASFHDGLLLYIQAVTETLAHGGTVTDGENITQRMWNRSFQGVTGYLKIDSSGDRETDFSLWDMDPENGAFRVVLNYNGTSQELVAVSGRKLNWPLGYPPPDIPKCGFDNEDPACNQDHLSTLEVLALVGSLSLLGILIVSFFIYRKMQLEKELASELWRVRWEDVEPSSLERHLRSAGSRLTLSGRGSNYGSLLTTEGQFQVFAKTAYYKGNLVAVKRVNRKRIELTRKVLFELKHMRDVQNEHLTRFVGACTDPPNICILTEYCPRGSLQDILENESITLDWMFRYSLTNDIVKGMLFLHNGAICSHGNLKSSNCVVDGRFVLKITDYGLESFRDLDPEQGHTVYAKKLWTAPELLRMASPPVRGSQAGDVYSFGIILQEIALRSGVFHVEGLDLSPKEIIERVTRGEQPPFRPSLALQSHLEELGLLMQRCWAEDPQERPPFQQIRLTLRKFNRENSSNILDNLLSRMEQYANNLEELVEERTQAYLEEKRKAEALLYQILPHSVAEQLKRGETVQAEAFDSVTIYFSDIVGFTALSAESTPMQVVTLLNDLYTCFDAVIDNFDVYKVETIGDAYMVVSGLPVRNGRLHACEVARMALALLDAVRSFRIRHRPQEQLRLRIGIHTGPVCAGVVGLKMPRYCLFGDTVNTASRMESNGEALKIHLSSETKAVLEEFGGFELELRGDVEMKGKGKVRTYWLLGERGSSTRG
For the compound `CN1C[C@H](CNC(=O)OCc2ccccc2)C[C@@H]2c3cccc4c3c(cn4C)C[C@H]21`, the “activity change, negative = inhibition” value was -6.75% (inactive).
Still for that read-out and setting: the value for `CC(=O)[C@H]1CC[C@H]2[C@@H]3CC[C@H]4C[C@H](O)CC[C@]4(C)[C@H]3C(=O)C[C@]12C` was 5.09% (inactive); that for `C[C@@H]1O[C@@H](O[C@H]2C[C@@H](O)[C@]3(CO)[C@H]4[C@H](O)C[C@]5(C)[C@@H](C6=CC(=O)OC6)CC[C@]5(O)[C@@H]4CC[C@]3(O)C2)[C@H](O)[C@H](O)[C@H]1O` was -8.96% (inactive).
Same read-out and setting: in the case of `O=c1[nH]c2ccccc2n1CCCN1CCC(n2c(=O)[nH]c3cc(Cl)ccc32)CC1` it was -5% (inactive); in that of `CC[C@@H](CO)NC(=O)[C@@H]1C=C2c3cccc4[nH]cc(c34)C[C@H]2N(C)C1`, 3.02% (inactive); in that of `O=C1NCN(c2ccccc2)C12CCN(CC1COc3ccccc3O1)CC2` (configuration not stated), 1.99% (inactive).

The target of another assay is Atrial natriuretic peptide receptor 2 (Homo sapiens) (UniProt P20594). The experiment in a line: Natriuretic polypeptide receptor (hNpr2) antagonism - Pilot subtype selectivity assay (AID 1347050; calls by dose curve; also: % is scaled to controls: 0 for no effect and ±100 for the full control effect). Conditions: NPR2-expressing cells, cGMP antagonist-mode read-out; series mostly up to 38.3 µM; activity change, negative = inhibition: at the top concentration. The procedure, abridged: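 Antagonist mode: compounds (LOPAC1280, seven 1:5 dilutions) added 30 min before 1 nM hNppC stimulation of hNpr2-HEK293 cGMP-sensor cells; luminescence read before and 20 min after agonist at ambient temperature.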
Chain of Atrial natriuretic peptide receptor 2 (Homo sapiens) (P20594 whole entry, looked up): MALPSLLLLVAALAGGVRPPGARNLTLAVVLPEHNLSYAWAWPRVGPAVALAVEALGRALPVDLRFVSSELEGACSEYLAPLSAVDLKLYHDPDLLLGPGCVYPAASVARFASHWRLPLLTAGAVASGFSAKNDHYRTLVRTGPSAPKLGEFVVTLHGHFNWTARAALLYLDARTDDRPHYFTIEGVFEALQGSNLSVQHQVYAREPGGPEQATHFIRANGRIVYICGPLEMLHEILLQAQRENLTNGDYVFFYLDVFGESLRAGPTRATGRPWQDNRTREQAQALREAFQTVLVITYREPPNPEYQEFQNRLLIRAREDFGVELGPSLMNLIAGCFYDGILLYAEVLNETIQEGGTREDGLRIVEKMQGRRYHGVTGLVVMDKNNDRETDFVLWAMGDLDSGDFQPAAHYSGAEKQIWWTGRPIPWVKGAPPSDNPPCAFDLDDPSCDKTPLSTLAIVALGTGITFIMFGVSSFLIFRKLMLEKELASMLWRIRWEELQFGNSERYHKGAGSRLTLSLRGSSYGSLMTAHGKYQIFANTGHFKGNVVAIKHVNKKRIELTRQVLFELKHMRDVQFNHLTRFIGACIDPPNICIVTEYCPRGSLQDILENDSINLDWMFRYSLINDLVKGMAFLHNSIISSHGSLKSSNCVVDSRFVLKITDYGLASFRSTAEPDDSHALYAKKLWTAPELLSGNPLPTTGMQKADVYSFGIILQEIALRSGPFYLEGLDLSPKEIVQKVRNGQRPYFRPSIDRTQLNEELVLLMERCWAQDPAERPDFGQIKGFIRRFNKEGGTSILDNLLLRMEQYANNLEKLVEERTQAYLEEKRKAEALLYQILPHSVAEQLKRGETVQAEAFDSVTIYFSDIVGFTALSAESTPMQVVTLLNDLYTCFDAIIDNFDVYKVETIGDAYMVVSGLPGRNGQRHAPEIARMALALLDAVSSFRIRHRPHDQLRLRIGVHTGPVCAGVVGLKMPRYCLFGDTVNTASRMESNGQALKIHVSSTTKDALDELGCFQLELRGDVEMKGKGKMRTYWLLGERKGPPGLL
Regarding `CN1C[C@H](CNC(=O)OCc2ccccc2)C[C@@H]2c3cccc4c3c(cn4C)C[C@H]21`, the “activity change, negative = inhibition” value is 2.51% (inactive).
On the same count and under the same terms, in the case of `CC(=O)[C@H]1CC[C@H]2[C@@H]3CC[C@H]4C[C@H](O)CC[C@]4(C)[C@H]3C(=O)C[C@]12C` it was 0.87% (inactive).
In the case of `C[C@@H]1O[C@@H](O[C@H]2C[C@@H](O)[C@]3(CO)[C@H]4[C@H](O)C[C@]5(C)[C@@H](C6=CC(=O)OC6)CC[C@]5(O)[C@@H]4CC[C@]3(O)C2)[C@H](O)[C@H](O)[C@H]1O`, the “activity change, negative = inhibition” value is 10.9% (inactive).
As to `O=c1[nH]c2ccccc2n1C1CCN(CCCC(c2ccc(F)cc2)c2ccc(F)cc2)CC1`, the “activity change, negative = inhibition” value was -12% (inactive).
On the same count and under the same terms, the value for `CC[C@@H](CO)NC(=O)[C@@H]1C=C2c3cccc4[nH]cc(c34)C[C@H]2N(C)C1` was -0.439% (inactive); that for `O=C1NCN(c2ccccc2)C12CCN(CC1COc3ccccc3O1)CC2` (configuration not stated) was -2.3% (inactive).

Test system in a further assay: not listed separately
The experiment in a line: NS1 protein of Zika virus - qHTS assay to identify small molecule inhibitors in human HEK 293 cells (AID 1347053). Also: nearly all actives have a fitted effect of over 55% in size. Also: potency is read from the fitted curve at half-maximal effect.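 As to activity change, negative = inhibition: plate controls were infected untreated cells for no effect and uninfected cells for full effect.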 To be noted: HEK293 ZIKV MR766 infection, NS1 TR-FRET, 24 h; series mostly up to 46.1 µM; activity change, negative = inhibition: at the top concentration. The procedure, abridged: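 Readout was TR-FRET using paired anti-NS1 antibodies after 24 h infection of HEK 293 cells with ZIKV MR766 (MOI = 0.5). Compound preceded virus by 1 h; reduced signal reflects lower NS1 expression.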
With `Clc1ccc(COC(Cn2ccnc2)c2ccc(Cl)cc2Cl)cc1` (configuration not stated), the “activity change, negative = inhibition” value was 13.2% (inactive).
Regarding `CC(C)=CC1C(C(=O)OCc2cccc(Oc3ccccc3)c2)C1(C)C` (configuration not stated), the “activity change, negative = inhibition” value is 9.29% (inactive).
As for `CN1C[C@H](CNC(=O)OCc2ccccc2)C[C@@H]2c3cccc4c3c(cn4C)C[C@H]21`, the “activity change, negative = inhibition” value was 17.7% (inactive).
In the case of `CC(=O)[C@H]1CC[C@H]2[C@@H]3CC[C@H]4C[C@H](O)CC[C@]4(C)[C@H]3C(=O)C[C@]12C`, the Potency result is “inactive”.
On the same count and under the same terms, the value for `Clc1ccc(CCC(Cn2ccnc2)Sc2c(Cl)cccc2Cl)cc1` (configuration not stated) was 14.8 µM (active).
With `Cc1ccc(-c2nc3ccc(C)cn3c2CC(=O)N(C)C)cc1`, the “activity change, negative = inhibition” value is -7.59% (inactive).
Turning to `CCN(CC)C(=O)N[C@@H]1C=C2c3cccc4[nH]cc(c34)C[C@@H]2N(C)C1`, the “activity change, negative = inhibition” value is 4.34% (inactive).
Take `COC1(CS(=O)c2ccccc2)CCN(CCc2c[nH]c3ccc(F)cc23)CC1` (configuration not stated): the “activity change, negative = inhibition” value is 3.65% (inactive).
The same measure, in the same setting: in the case of `CC(C)(C)NCC(O)c1cc(Cl)c(N)c(Cl)c1` (configuration not stated) it was -17.1% (inactive); in that of `C=C1C[C@@H]2[C@H](CC[C@]3(C)C(=O)CC[C@@H]23)[C@@]2(C)C=CC(=O)C=C12`, -2.79% (inactive).
In the case of `C[C@@H]1O[C@@H](O[C@H]2C[C@@H](O)[C@]3(CO)[C@H]4[C@H](O)C[C@]5(C)[C@@H](C6=CC(=O)OC6)CC[C@]5(O)[C@@H]4CC[C@]3(O)C2)[C@H](O)[C@H](O)[C@H]1O`, the Potency is 13.2 nM (active) and inactive.
Take `O=c1[nH]c2ccccc2n1CCCN1CCC(n2c(=O)[nH]c3cc(Cl)ccc32)CC1`: the Potency entry is “inactive”.
On to `O=c1[nH]c2ccccc2n1C1CCN(CCCC(c2ccc(F)cc2)c2ccc(F)cc2)CC1`, for which the “activity change, negative = inhibition” value was 26.9% (inactive).
The same measure, in the same setting: the value for `CN1C(=S)CN=C(c2ccccc2)c2cc(Cl)ccc21` was 2.99% (inactive); that for `C[C@]12CC[C@H]3[C@@H](CCC4=CC(=O)CC[C@@H]43)[C@@H]1CC[C@@H]2OC(=O)CCc1ccccc1` was 7.59% (inactive).
Consider `CNC(=O)N1N=C(c2ccc(N)cc2)c2cc3c(cc2CC1C)OCO3` (configuration not stated), for which the “activity change, negative = inhibition” value was 4.92% (inactive).
The same measure, in the same setting: in the case of `CCN(CC)CCN1C(=O)CN=C(c2ccccc2F)c2cc(Cl)ccc21` it was -1.86% (inactive); in that of `CC1OC(C)OC(C)O1` (configuration not stated), -2.15% (inactive).
Regarding `N[C@@H](Cc1ccc(Oc2cc(I)c(O)c(I)c2)c(I)c1)C(=O)O`, the “activity change, negative = inhibition” value was -15.8% (inactive).
Consider `O=c1oc2ccccc2c(O)c1C(CC(O)c1ccc(-c2ccc(Br)cc2)cc1)c1ccccc1` (configuration not stated), for which the “activity change, negative = inhibition” value was 12.1% (inactive).
As for `Oc1cc(Cl)ccc1Oc1ccc(Cl)cc1Cl`, the “activity change, negative = inhibition” value was -1.04% (inactive).
As for `CC[C@@H](CO)NC(=O)[C@@H]1C=C2c3cccc4[nH]cc(c34)C[C@H]2N(C)C1`, the Potency result is “inactive”.
In the case of `O=C1NCN(c2ccccc2)C12CCN(CC1COc3ccccc3O1)CC2` (configuration not stated), the Potency entry was “inactive”.
Take `Oc1ccccc1-c1ccccc1`: the “activity change, negative = inhibition” value is -2.88% (inactive).
On to `C[C@@H]1[C@@H](C(=O)C[C@H]2O[C@@H]3O[C@]4(C)CC[C@@H]5[C@H](C)CC[C@@H]([C@H]2C)[C@@]35OO4)O[C@@H]2O[C@]3(C)CC[C@H]4[C@H](C)CC[C@@H]1[C@@]24OO3`, for which the “activity change, negative = inhibition” value was 1.26% (inactive).
The same measure, in the same setting: in the case of `CCOP(=S)(OCC)Oc1cc(C)nc(C(C)C)n1` it was 4.48% (inactive); in that of `COC[C@@H](NC(C)=O)C(=O)NCc1ccccc1`, -8.46% (inactive).
Take `OCCOc1ccccc1`: the “activity change, negative = inhibition” value was 0.816% (inactive).
Consider `NP(N)(=O)NC(=O)c1ccc(F)cc1`, for which the “activity change, negative = inhibition” value was 0.787% (inactive).
Consider `CCC(COC(=O)c1cc(OC)c(OC)c(OC)c1)(c1ccccc1)N(C)C` (configuration not stated), for which the “activity change, negative = inhibition” value is 14% (inactive).
Same read-out and setting: the value for `CNC(=O)c1ccc(N2C(=S)N(c3ccc(C#N)c(C(F)(F)F)c3)C(=O)C23CCC3)cc1F` was -3.24% (inactive).
